CYP2C19 inh: blockers of cytochrome P450 2C19 activity – biochemical, luminescence, ADME assay, primary screen. CYP2C19 Supersomes, luciferin-H EGE luminescence, 30 min. P33261. inhibition, % at 5 µM. AID 778, 2007. 96,000 tested, 21% active;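 active = CYP2C19 inhibition above a set limit at 5 µM in the primary screen, cut at about 50% in these data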
CYP2C9 inhib: blockers of cytochrome P450 2C9 activity – biochemical, luminescence, ADME assay, primary screen. P11712. 96,000 tested, 20% active. CYP2C9 Supersomes, luciferin-H conversion. inhibition, % at 5 µM. AID 777, 2007;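 active = blocking of liver enzyme CYP2C9 beyond about 50% at 5 µM, limit read from the data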
CYP2C19 activ: human CYP2C19 activators, primary screen, biochemical, luminescence | AID 1025, 2008 | 96,000 tested, under 10 active | activation factor at 5 µM | recombinant CYP2C19, luciferin-H EGE luminescence; active compounds read high; 0 = fully inhibited enzyme, 1 = untreated enzyme;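 active = activation factor of at least 2 at 5 µM in the primary screen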
CYP2C9 act: human CYP2C9 activators, primary screen, biochemical, luminescence; 96,000 tested, 1.4% active; recombinant CYP2C9, luciferin-H conversion; active compounds read high; factor 1 = untreated enzyme, 0 = blocked; activation factor at 5 µM;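 active = activation factor of 2 or more for CYP2C9 at a 5 µM dose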
Mac1 fbg enh: enhancers of CD11b/CD18 adhesion to fibrinogen, primary screen, K562 cells, luminescence; Integrin beta-2 (Homo sapiens) + Integrin alpha-M (Homo sapiens), P05107+P11215; ATPlite luminescence; activation, % at 10 µM; 93,000 tested, 0.07% active; AID 1499, 2009;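 active = 10 µM primary screen giving 50% or more activity, confirmed by 40% or more on retest at that dose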
Target sequence (P05107 whole entry, looked up, other chains not shown): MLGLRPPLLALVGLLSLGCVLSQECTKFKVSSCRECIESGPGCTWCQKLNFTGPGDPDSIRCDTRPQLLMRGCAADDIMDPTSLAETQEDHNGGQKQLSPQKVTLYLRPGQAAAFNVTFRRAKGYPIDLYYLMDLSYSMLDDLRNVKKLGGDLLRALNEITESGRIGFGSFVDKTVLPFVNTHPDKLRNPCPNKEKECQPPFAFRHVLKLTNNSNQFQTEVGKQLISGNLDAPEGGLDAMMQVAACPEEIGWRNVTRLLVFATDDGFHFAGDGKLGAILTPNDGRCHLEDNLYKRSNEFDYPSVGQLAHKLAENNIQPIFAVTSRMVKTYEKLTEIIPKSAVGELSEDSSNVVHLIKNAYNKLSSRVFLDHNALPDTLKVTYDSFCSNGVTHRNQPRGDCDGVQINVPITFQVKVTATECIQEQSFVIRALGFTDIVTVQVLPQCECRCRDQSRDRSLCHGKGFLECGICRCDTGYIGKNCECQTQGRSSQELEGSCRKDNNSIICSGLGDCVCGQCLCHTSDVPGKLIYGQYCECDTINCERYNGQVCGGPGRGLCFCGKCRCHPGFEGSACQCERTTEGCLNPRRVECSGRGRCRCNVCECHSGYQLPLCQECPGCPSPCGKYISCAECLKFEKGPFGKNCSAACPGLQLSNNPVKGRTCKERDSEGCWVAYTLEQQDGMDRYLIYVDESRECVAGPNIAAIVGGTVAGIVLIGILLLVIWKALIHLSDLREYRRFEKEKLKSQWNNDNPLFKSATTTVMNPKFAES
Mac1 fbg inh: inhibitors of CD11b/CD18 adhesion to fibrinogen, primary screen, K562 cells, luminescence; ATPlite luminescence; Mn2+ added to activate the integrin; 93,000 tested, 0.54% active; Integrin beta-2 (Homo sapiens) + Integrin alpha-M (Homo sapiens), P05107+P11215; inhibition, % at 10 µM;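 active = primary inhibition of 50% or more at 10 µM, then 40% or more on retest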
Large screens that a line does not name were inactive. This is a sample that favours compounds with a hit; in the whole collection about 28% have one here.

CCOC(=O)c1c(C)sc2c1N(C(C)=O)c1cc(Cl)ccc1S2	CYP2C19 inh 60
COc1ccc(OC)c(NC(=O)CSc2nnc(Cc3cccn3C)n2-c2ccc(F)cc2)c1	CYP2C19 inh 73, CYP2C9 inhib 54
O=C1CN(C(=O)COC(=O)C23CC4CC(CC(O)(C4)C2)C3)c2ccccc2N1	none
CCN(CC)P1(=O)OC(c2cc(OC)c(OC)c(OC)c2)=Nc2c1c(C)nn2-c1ccccc1 (stereo not drawn)	CYP2C19 inh 78.4, CYP2C9 inhib 96.4
CCN(CC)CC(O)COc1ccccc1C(=O)CCc1ccccc1 (stereo not drawn)	CYP2C19 inh 60
COc1cc(Cl)ccc1S(=O)(=O)n1nc(C)cc1C	CYP2C19 inh 75
O=[N+]([O-])c1ccc(N/N=C2/CCCCC2c2ccccn2)cc1 (stereo not drawn)	none (no result: CYP2C19 inh, CYP2C9 inhib, CYP2C19 activ, CYP2C9 act)
N=c1sccn1CC(=O)Nc1ccc(Cl)c(S(=O)(=O)N2CCOCC2)c1	none
CCC1CCC/C1=N\NC(=O)c1cc(C)[nH]n1 (stereo not drawn)	none
COCCSc1ccccc1C(=O)NCCCn1ccnc1	CYP2C19 inh 68.1
Cc1nc2ncnn2c(C)c1CCC(=O)NCc1ccccc1	none
O=C(Nn1cnnc1)c1ccccc1CCc1ccccc1	none
CC1CN(S(=O)(=O)c2cccc(C(=O)OC/C(O)=C(\C#N)c3nc4ccccc4[nH]3)c2)CC(C)O1 (stereo not drawn)	none (no result: CYP2C19 inh, CYP2C9 inhib, CYP2C19 activ, CYP2C9 act)
O=C(NC(C(=O)c1ccccc1)n1ccc(=O)[nH]c1=O)c1ccccc1 (stereo not drawn)	none
Cc1cc(C)c(C(=O)COC(=O)[C@H](C)Nc2ccc(C(F)(F)F)cc2[N+](=O)[O-])c(C)c1	CYP2C19 inh 79, CYP2C9 inhib 90
CCOc1ccccc1OCCCCN1CCCC1	none
CCCC(=O)NC(=S)Nc1ccc(NC(=O)C(C)C)c(OC)c1	none (no result: CYP2C19 inh, CYP2C9 inhib, CYP2C19 activ, CYP2C9 act)
CCOc1nc(CC)nc(NC(=O)NS(=O)(=O)c2ccccc2Cl)n1	none
Cc1cc(NS(=O)(=O)c2ccccc2)n(-c2ccccc2)n1	CYP2C9 inhib 86 (no result: Mac1 fbg enh, Mac1 fbg inh)
CCn1c(SCc2cccc(C)c2)nnc1-c1ccccc1	CYP2C19 inh 97.3
Cc1nc2ccccc2nc1CSc1nnc(N)s1	CYP2C19 inh 54
Cc1cc(C=O)c(C)n1-c1cc(C(F)(F)F)ccc1N1CCOCC1	CYP2C19 inh 91.5
CC(Oc1ccc(-c2nccc(-c3ccccn3)n2)cc1)C(=O)NN (stereo not drawn)	none
CCn1c(SCC(=O)Nc2nc(-c3ccccc3)cs2)nnc1-c1ccccc1	CYP2C19 inh 93.6, CYP2C9 inhib 96.0
CCOCCCn1c(SCC(=O)NC(C)C)nc2ccccc2c1=O	none
COC(=O)C1=C(C)NC(=O)NC1C1CC=CCC1 (stereo not drawn)	none
COC(=O)CN(C#N)c1nc(SC)nc(N(C)C)n1	CYP2C19 inh 56
Cc1ccc(-c2c(C#N)c(N)nc3c2CCCCCC3)o1	none
Nc1nnc(SCc2cccc(C(F)(F)F)c2)s1	CYP2C19 inh 96
COc1ccc(N2C(=O)CCC(C(C)=O)=C2C)cc1	none
CCOC(=O)N1CCC(N2CC34C=CC(O3)C(C(=O)O)C4C2=O)CC1 (stereo not drawn)	none
Cn1c(=O)c2c(-c3ccccc3)n(N3CCOCC3)cc2n(C)c1=O	CYP2C9 inhib 55
COc1ccc(S(=O)(=O)N2CCC(C(=O)Nc3c(F)cccc3F)CC2)cc1	none
CCCS(=O)(=O)N1CCCC(C(=O)NCCc2ccc(Cl)cc2)C1 (stereo not drawn)	CYP2C9 inhib 56
CCN(CC)S(=O)(=O)c1cccc(C(=O)N[C@H](C(=O)NCc2ccc(Cl)cc2)C(C)C)c1	CYP2C9 inhib 97
COc1cc(NS(=O)(=O)c2cc(C)ccc2OC)c(OC)cc1Cl	CYP2C19 inh 67
COc1ccccc1CC(=O)Nc1ccc(-c2noc(COc3cccc(C)c3C)n2)cc1	CYP2C9 inhib 63
COC(=O)CC1=C(C)C(=O)CC2C(C)(C)CCCC12C (stereo not drawn)	CYP2C19 inh 57.2
CN(C)c1ccc(C(=O)c2ccc(N(C)C)c(N)c2)cc1N	CYP2C19 inh 81
Cc1cccc(C)c1NC(=O)CSc1nnc(-c2ccoc2C)n1C	none
COc1cc(NC(=O)CSc2ncccc2C(=O)OC(C)C)cc(OC)c1	CYP2C19 inh 70.3, CYP2C9 inhib 50.7
Cc1[nH]c2ccc(-c3n[nH]c(=S)n3C)cc2c1C	none
CCC(=O)N1CCc2cc(S(=O)(=O)NC(CC(C)C)C(=O)N3CCc4ccccc43)ccc21 (stereo not drawn)	CYP2C19 inh 52.0
CC(C)CNC(=O)CCCc1c[nH]c2ccccc12	CYP2C19 inh 63.3, CYP2C9 act 2.1 (no result: Mac1 fbg enh, Mac1 fbg inh)
CCNC(=O)CC1C(=O)N(c2ccc(F)cc2)C(=O)N1CCC(C)C (stereo not drawn)	none
CCc1ccc(-n2c(Cn3nc(C(F)(F)F)cc3C)n[nH]c2=S)cc1	none
CCOC(=O)N1CCC(n2c(SCC(=O)N3CCCC3)nc3ccccc3c2=O)CC1	none (no result: Mac1 fbg enh, Mac1 fbg inh)
CC1CC(C)CN(c2nc3c(c(=O)n(C)c(=O)n3C)n2C)C1 (stereo not drawn)	none
O=C(NCc1ccco1)c1ccccc1NC(=O)C1CC(=O)N(c2ccc(Cl)cc2)C1 (stereo not drawn)	CYP2C19 inh 53, CYP2C9 inhib 68
Cn1c(CS(=O)Cc2c(Cl)cccc2Cl)nnc1SCc1ccc(Cl)cc1 (stereo not drawn)	none
Cc1c(-c2ccccc2)[n+](=O)c(-c2ccco2)c(C)n1[O-]	CYP2C19 inh 87
COc1ccc(CCNc2cc(-c3ccccc3)nc3ncnn23)cc1	CYP2C9 inhib 56 (no result: Mac1 fbg enh, Mac1 fbg inh)
O=C(CSc1ncn[nH]1)NCCCc1ccccc1	CYP2C19 inh 57
NC(=O)c1c(-c2cccs2)csc1N	none
CCCSc1nnc(-c2ccccc2N)c(=O)[nH]1	none
Cc1[nH]c2ccccc2c1Cc1nnc(SCc2ccccc2)o1	CYP2C19 inh 69.1
CCOC(=O)CN(C(=O)CSc1nnc(C)n1-c1ccccc1)c1ccccc1	none
CCOC(=O)CSc1nnc(CSc2nc3sc4c(c3c(=O)[nH]2)CCC4)n1-c1ccccc1	CYP2C9 inhib 57

Source: PubChem
